ATXN viability: reduces viability in counter-screen for ATXN expression inhibitors. S2 cells (HEK-293 line with an ATXN2-luciferase reporter) viability, CellTiter-Fluor protease fluorescence, 24 h. Potency, µM (top dose mostly 56.7 µM), most hits filed as cytotoxic. actives 0.49% (n = 400,000). AID 651635; further: nearly all actives have a fitted effect of over 40% in size
TGFb SMAD3 inh: inhibitors of TGF-b signaling; HepG2 CAGA-GFP TGF-b/SMAD3 reporter, GFP fluorescence, 18 h; TGF-beta stimulated, 500 pg/mL final; Potency, µM (highest dose often 46.1 µM), for inactives: top-dose activity, negative = inhibition, most hits filed as inhibitors; actives 1.2% (n = 410,000); further: on the % scale 0 is the no-effect control and ±100 the full control effect; nearly all actives have a fitted effect of over 65% in size
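Inhibition of TGF-beta-driven CAGA-GFP reporter expression in HEPG2 cells is measured by cellular GFP fluorescence after 18 h stimulation with 500 pg/mL recombinant TGF-beta in 1% FBS medium at 37 degrees C.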
VP16 counter: Gal4-VP16 reporter inhibition counter-screen | AID 2546 | Drosophila S2 Gal4-VP16 UAS-luciferase, luminescence, 20 h | actives 3.5% (n = 310,000) | Potency, µM (titrated, usually from 53.6 µM), for inactives: at the highest dose activity, negative = inhibition, usual class: inhibitors;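 further: Gal4-VP16 expression switched on by copper sulfate through the metallothionein promoter; on the % scale 0 is the no-effect control and ±100 the full control effect; nearly all actives have a fitted effect of over 50% in size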
RORgamma inh: blocks mouse ROR gamma transcriptional activity | AID 2551 | P51450 | Drosophila S2 Gal4-RORgamma UAS-luciferase reporter, 20 h | actives 5.4% (n = 310,000) | Potency, µM (doses to about 53.6 µM), inactives show top-dose activity change, negative = inhibition, most hits filed as inhibitors; further: on the % scale 0 is the no-effect control and ±100 the full control effect; nearly all actives have a fitted effect of over 60% in size
Target sequence (P51450 whole entry, looked up, the tested form may be a part): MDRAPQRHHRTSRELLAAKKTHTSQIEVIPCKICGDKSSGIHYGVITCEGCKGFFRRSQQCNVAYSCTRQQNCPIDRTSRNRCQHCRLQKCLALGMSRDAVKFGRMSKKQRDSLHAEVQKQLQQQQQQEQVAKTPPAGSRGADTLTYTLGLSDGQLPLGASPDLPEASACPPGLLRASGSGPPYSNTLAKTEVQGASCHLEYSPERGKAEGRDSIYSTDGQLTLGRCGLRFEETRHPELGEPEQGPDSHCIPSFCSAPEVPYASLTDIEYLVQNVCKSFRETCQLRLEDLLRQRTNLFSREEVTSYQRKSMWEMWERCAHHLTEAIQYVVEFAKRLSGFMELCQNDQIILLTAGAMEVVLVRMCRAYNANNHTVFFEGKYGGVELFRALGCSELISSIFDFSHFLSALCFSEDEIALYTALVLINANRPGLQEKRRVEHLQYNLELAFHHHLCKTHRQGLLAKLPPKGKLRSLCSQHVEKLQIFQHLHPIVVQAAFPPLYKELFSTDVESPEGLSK
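A Gal4/UAS one-hybrid system in insect cells: metallothionein-promoter Gal4–ROR gamma fusion plus Photinus luciferase reporter. Copper sulfate 700 uM final, 20 hr ambient incubation, luminescent detection after 10 min with reagent.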
ATXN2 expr inh: ATXN2 expression inhibition. actives 0.72% (n = 360,000). HEK-293 ATXN2-luciferase reporter, luminescence, 24 h. Potency, µM (top dose mostly 57 µM), without a hit: at the highest dose activity change, negative = inhibition, most hits filed as inhibitors; further: on the % scale 0 is the no-effect control and ±100 the full control effect; nearly all actives have a fitted effect of over 55% in size
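qHTS (up to 57 uM final) was run with 24 h compound exposure of reporter cells at 37 °C. Each well was multiplexed: SteadyGlo luminescence measured ATXN2-luciferase expression after a fluorogenic Gly-Phe-AFC viability readout (25 uM final).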
HepG2 viability: counter-screen for TGF-b inhibitors: cytotoxicity in HepG2 cells | actives 0.76% (n = 410,000) | Potency, µM (highest dose often 46.1 µM), for the others: top-dose activity change, negative = cytotoxicity, usual class: cytotoxic | HepG2 CAGA-GFP viability, ATP luminescence, 18 h
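CellTiter-Glo luminescence gave cytotoxicity after 18 hours at 37 degrees C. The cells were HepG2 CAGA-GFP in 1% FBS DMEM, stimulated with 500 pg/mL TGF-beta after compound addition. %Activity was normalised to no-cell wells (complete cell-killing) and DMSO (no toxicity), and curves were fitted and classified.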
* hit, by the source's call; [ ] = remark or other dose. Sampled rows, rich in hits. Any-hit rate of the full collection: about 6.3%. The call rests on the fitted dose curve; in most records, active means well fitted curve in the direction sought with a large enough effect; inconclusive means small, poorly fitted or top-dose-only effect, or another doubt; inactive means no such curve, though single readings can be large; an effect the other way counts as inactive or inconclusive. Potency means the concentration at half of the fitted maximal effect.

CC[C@@H](CO)NCCN[C@@H](CC)CO was read as ATXN viability inactive and ATXN2 expr inh 2%.
`Cc1cccc(NC(=O)CCc2ccccc2)c1C` gave ATXN viability inactive, TGFb SMAD3 inh 0%, VP16 counter 5%, RORgamma inh 14%, ATXN2 expr inh 4% and HepG2 viability -17%.
`O=C(NC(NC(=S)Nc1c(Cl)cccc1Cl)C(Cl)(Cl)Cl)c1cccc([N+](=O)[O-])c1` (stereo not drawn) gave ATXN viability inactive, TGFb SMAD3 inh -101%, VP16 counter 8.9µM*, RORgamma inh inconclusive, ATXN2 expr inh -7% and HepG2 viability -61%.
For CCc1ccc(CN(Cc2ccco2)c2cnc(S(C)(=O)=O)nc2C(=O)Nc2ccc(C)c(Cl)c2)cc1 the results were ATXN viability inactive, TGFb SMAD3 inh 30%, ATXN2 expr inh 2% and HepG2 viability 10%.
Screening COc1cc2ncnc(NCCCN3CCOCC3)c2cc1OC returned ATXN viability inactive, TGFb SMAD3 inh 2%, VP16 counter -6%, RORgamma inh 9% and HepG2 viability 16%.
CCOC(=O)c1ccc(NC(=S)NCc2ccc(S(N)(=O)=O)cc2)cc1 was read as ATXN viability inactive, TGFb SMAD3 inh 3%, VP16 counter -2%, RORgamma inh -6%, ATXN2 expr inh 5% and HepG2 viability 3%.
Cc1ccc2nc(NC(=O)C3CC3C)sc2c1 (stereo not drawn) was read as ATXN viability inactive, TGFb SMAD3 inh 0%, VP16 counter -13%, RORgamma inh 7.1µM*, ATXN2 expr inh 59% and HepG2 viability -8%.
COc1ccc(-n2ncc3c2ncn2nc(-c4ccc(OC)c(OC)c4)nc32)cc1 was read as HepG2 viability -3%.
Cc1nn2cc(-c3ccccc3)nc2s1 was read as ATXN viability inactive, TGFb SMAD3 inh -3%, VP16 counter inconclusive, RORgamma inh 11µM*, ATXN2 expr inh -15% and HepG2 viability -48%.
For O=C(/C(=C(\O)c1ccccc1)c1ncc[nH]1)c1ccccc1 the results were ATXN viability inactive, TGFb SMAD3 inh 6%, VP16 counter inconclusive, RORgamma inh 13µM*, ATXN2 expr inh -12%[11.3 µM] and HepG2 viability -7%.
Screening Cc1ccc(NC(=O)Cn2c(=S)[nH]c3ccccc32)cc1 returned ATXN viability inactive, TGFb SMAD3 inh 2%, VP16 counter 29%, RORgamma inh -4%, ATXN2 expr inh 19% and HepG2 viability 0%.
For O=C(NC(=S)N(CCc1ccccc1)CCc1ccccc1)c1ccco1 the results were ATXN viability inconclusive, TGFb SMAD3 inh inconclusive, VP16 counter 0.045µM*, RORgamma inh 0.11µM*, ATXN2 expr inh inconclusive and HepG2 viability -13%.
Screening CN(Cc1ccccc1)C(=O)c1ccc2c(c1)N(Cc1ccccc1Cl)C(=O)c1ccccc1S2 returned TGFb SMAD3 inh -11% and HepG2 viability -3%.
Screening O=C(NNC1=C(C(=O)C(F)(F)F)CCC1)c1ccccc1O returned ATXN viability inactive, TGFb SMAD3 inh inconclusive, VP16 counter inconclusive, RORgamma inh 11µM*, ATXN2 expr inh -27% and HepG2 viability -78%.
`Cc1cccc(C(=O)Oc2ccc(/C=N/O)cc2)c1` gave ATXN viability inactive, TGFb SMAD3 inh -1%, VP16 counter 2µM*, RORgamma inh 5.6µM*, ATXN2 expr inh 46% and HepG2 viability -45%.

Assay outcomes (PubChem BioAssay)
